Assay results from PubChem BioAssay (NCATS).
“And” between values parts separate entries of the source, which are not always exact repeats. Equal values may be shown once. Inconclusive results are not listed. The source made the active and inactive calls. Unless noted, calls follow the shape of the dose curve; as a rule, active = well fitted curve in the direction sought with a large enough effect; inconclusive = small, poorly fitted or top-dose-only effect, or another doubt; inactive = no such curve, though single readings can be large; an effect the other way counts as inactive or inconclusive.

Experiments:
[1] = Cell Viability - MRC5 (AID 434; calls by dose curve;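 also: potency is read from the fitted curve at half-maximal effect; cells exposed to compound for 40 hours at 37 °C; potency reflects cytotoxicity seen as loss of intracellular ATP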); conditions: MRC5 lung fibroblast viability, qHTS
Method in brief: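 qHTS cytotoxicity in human lung fibroblast MRC5 cells; 40 hr treatment, 37 °C; cellular ATP by luciferase luminescence; DMSO = 0%, 100 uM tamoxifen = 100% inhibition; Hill-fit AC50.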

[2] = Cellular Toxicity (caspase-3) HepG2 (AID 654); conditions: HepG2 caspase-3 activation, luminescence; series mostly up to 92.2 µM;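 also: cells exposed to compound for 16 hours before reading; 0% = DMSO alone and 100% = caspase signal from 100 µM tamoxifen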
Method in brief: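 HepG2 cells (1500/well) were treated 16 h at 37 °C in complete medium, then caspase 3/7 activity was read by Caspase-Glo luminescence. Data were normalized to DMSO and 100 uM tamoxifen; AC50 came from Hill-equation fits of qHTS concentration-response.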

[3] = Cellular Toxicity (caspase-3) HUV-EC-C (AID 656); conditions: HUV-EC-C cells, caspase-3 activation (apoptosis); series mostly up to 92.2 µM
Method in brief: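 Concentration-dependent caspase 3/7 induction was assessed in HUV-EC-C cells exposed for 16 hours. Data scaled between DMSO and tamoxifen (100 uM) controls.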

[4] = Cellular Toxicity (caspase-3) SHSY5Y (AID 657); conditions: SH-SY5Y caspase-3 activation; series mostly up to 91.7 µM
Method in brief: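 Readout: caspase-cleaved peptide-aminoluciferin substrate driving luciferase light in SH-SY5Y neuroblastoma cells after 16 h treatment. Response normalized to DMSO and 10 uM staurosporine controls.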

[5] = Cellular Toxicity (caspase-3) BJ (AID 658); conditions: BJ fibroblasts, luminescence; Potency: caspase-3 activation; series mostly up to 91.7 µM
Method in brief: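 Readout: Caspase-Glo 3/7 luminescence increase in BJ cells after 16 hr treatment at 37 °C. Staurosporine and tamoxifen served as positive controls; AC50 values came from Hill modelling of data normalized to DMSO and 10 uM staurosporine.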

[6] = Cellular Toxicity (caspase-3) MRC-5 (AID 659); conditions: MRC-5 cells, luminescence, normalized: DMSO 0%, 10 µM staurosporine 100%; series mostly up to 91.7 µM
Method in brief: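 Concentration-dependent caspase 3/7 activation is measured in human normal lung fibroblasts (MRC-5) following 16-hour treatment. AC50 values come from standard Hill-equation modeling of luminescence normalized to DMSO and 10 uM staurosporine.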

[7] = Cellular Toxicity (caspase-3) Mesangial (AID 660); conditions: mesangial cells, normalized: DMSO 0%, 100 µM tamoxifen 100%; series mostly up to 91.7 µM;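 also: cells exposed to compound for 16 h before the caspase read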
Method in brief: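 Human renal glomerular mesangial cells, 1000/well, 5 h at 37 C before 16 h compound treatment. Caspase-Glo 3/7 luminescence after 20 min; normalized to DMSO and 100 uM tamoxifen, AC50 from Hill fit.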

[8] = Cellular Toxicity (caspase-3) SK-N-SH (AID 661); conditions: SK-N-SH caspase-3 activation, qHTS, DMSO as zero, staurosporine as full; series mostly up to 91.7 µM
Method in brief: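 Human SK-N-SH neuroblastoma cells, 1500/well, were exposed to compounds for 16 hours at 37 °C. Caspase-Glo 3/7 luminescence was normalized to DMSO (basal) and 10 uM staurosporine (100%), and AC50 came from a Hill fit.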

[9] = Cellular Toxicity (caspase-3) H-4-II-E (AID 663); conditions: H-4-II-E rat hepatoma; Potency: caspase-3 activation; series mostly up to 92.2 µM;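 also: cells exposed to compound for 16 hr before readout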
Method in brief: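 Apoptosis induction is scored as increased luminescence from caspase 3/7 substrate cleavage in rat hepatoma H-4-II-E cells exposed to compound for 16 hr. Activity is scaled between DMSO and 100 uM tamoxifen.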

[10] = Cellular Toxicity (caspase-3) Hek293 (AID 664); conditions: HEK293 caspase-3 activation, DMSO = 0%, 100 µM tamoxifen = 100%; at 92.2 µM (top of the series);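 also: cells exposed to compound for 16 h at 37 °C before readout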
Method in brief: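 HEK293 cells in complete medium treated 16 h at 37 °C, then Caspase-Glo 3/7 luminescence read after 20 min at room temperature. Normalized to DMSO and 100 uM tamoxifen; AC50 from Hill fit of concentration-response.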

[11] = Cellular Toxicity (caspase-3) N2a (AID 665); conditions: N2a cells, luminescence, normalized: DMSO 0%, 10 µM staurosporine 100%; series mostly up to 92.2 µM;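 also: compound exposure lasted 16 h at 37 °C before readout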
Method in brief: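 Mouse N2a neuroblastoma cells, 1500 per well, treated 16 h at 37 °C in complete medium; caspase-3/7 activity by Caspase-Glo luminescence after 1 h. Normalized to DMSO and 10 uM staurosporine; AC50 from Hill fits.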

[12] = Cellular Toxicity (caspase-3) Renal Proximal Tubule (AID 667); conditions: renal proximal tubule cells, primary cells freshly taken from rat; Potency: caspase-3 activation; series mostly up to 91.7 µM;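 also: cells exposed to compound for 16 hours at 37 °C before detection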
Method in brief: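 Caspase-Glo 3/7 read-out, rat primary kidney proximal tubule cells. Compound exposure 16 h, 37 °C; detection after 1 h at RT. Activity scaled to DMSO and 10 uM staurosporine.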

[13] = MultiTox-Fluor Cytotoxicity Assay - LYMP1-001 - Dead Cells (AID 946); conditions: LYMP1-001 lymphoblastoid cells, dead-cell protease fluorescence; series mostly up to 92.2 µM
Method in brief: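 Cytotoxicity as increased dead-cell protease fluorescence (bis-AAF-R110, 485/520 nm), read 60 min after MultiTox-Fluor reagent. Human lymphoblastoid line exposed 16 h; Hill-fitted AC50, with DMSO as 0% and 15 uM tetraoctylammonium bromide as 100%.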

[14] = MultiTox-Fluor Cytotoxicity Assay - LYMP1-003 - Live Cells (AID 962); conditions: LYMP1-003 lymphoblastoid cells, MultiTox-Fluor live-cell protease fluorescence; series mostly up to 92.2 µM;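 also: 0% = DMSO only and full loss = 92 µM tetraoctylammonium bromide; cytotoxic hits lower the live-cell protease signal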
Method in brief: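 LYMP1-003 lymphoblastoid cells, 2500/well in complete medium, treated 16 h at 37 C; live-cell protease cleavage of GF-AFC read by fluorescence (Ex/Em 405/510) after 60 min reagent; AC50 from Hill fits of concentration-response.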

[15] = Cell Viability - LYMP1-003 - Assay at 24 hr (AID 963); conditions: LYMP1-003 lymphoblastoid cell viability; series mostly up to 92.2 µM;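 also: plate controls were DMSO only for no effect and tetraoctylammonium bromide positive control for full effect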
Method in brief: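 Human lymphoblastoid LYMP1-003 cells, 2500/well, treated 24 h at 37 C in complete medium. Viability read as intracellular ATP by CellTiter-Glo luminescence after 30 min at room temperature; AC50 from Hill-equation fits of qHTS concentration-response.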

[16] = qHTS Assay for Identification of Small Molecule Inducers of Hypoxia Response (AID 2120; active = well fitted curve in the direction sought with a large enough effect in the signal ratio, with a control signal flat, not every such curve was filed as active; the % refers to the signal ratio; also: 0% is about no effect); conditions: hypoxia response reporter cells, beta-lactamase ratio readout; series mostly up to 104 µM
Method in brief: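 HRE-bla ME-180 cells in Opti-MEM with 0.5% dialyzed FBS, pre-plated 4-5 h, then compound titration for 17 h at 37 degrees Celsius. CCF4 loaded 2.5 h at room temperature; 460/530 nm ratio gave %Activity and AC50 for induction.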

[17] = biological target: Peroxisome proliferator-activated receptor alpha (Homo sapiens) (UniProt Q07869); experiment: qHTS assay for small molecule agonists of the peroxisome proliferator-activated receptor alpha (PPARalpha) signaling pathway (AID 651778); conditions: PathHunter PPARalpha complementation, chemiluminescence, 6 h; max response: active compounds read high; also: % of control where 0% means no effect
Sequence of Peroxisome proliferator-activated receptor alpha (Homo sapiens) (Q07869 whole entry, looked up): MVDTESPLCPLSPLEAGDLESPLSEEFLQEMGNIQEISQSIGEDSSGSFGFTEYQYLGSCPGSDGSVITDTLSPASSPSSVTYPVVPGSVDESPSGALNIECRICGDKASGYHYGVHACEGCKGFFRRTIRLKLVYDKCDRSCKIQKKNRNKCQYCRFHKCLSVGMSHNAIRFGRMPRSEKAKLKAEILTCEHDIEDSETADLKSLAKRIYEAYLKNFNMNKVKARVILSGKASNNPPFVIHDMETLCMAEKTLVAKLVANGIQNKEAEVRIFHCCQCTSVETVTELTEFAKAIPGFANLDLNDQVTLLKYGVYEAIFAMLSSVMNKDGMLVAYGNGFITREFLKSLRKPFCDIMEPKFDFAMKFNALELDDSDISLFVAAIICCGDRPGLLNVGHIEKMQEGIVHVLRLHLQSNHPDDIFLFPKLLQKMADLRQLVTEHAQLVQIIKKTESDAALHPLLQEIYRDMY
Method in brief: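 Chemiluminescence from complemented enzyme reported PPARalpha activation in cells after 6 hr of compound treatment at 37 C. The detection reagent was incubated for 60 min at room temperature, and compounds were scored as agonists.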

[18] = qHTS assay for small molecule agonists of the antioxidant response element (ARE) signaling pathway measured by Nrf2-dependant transcriptional activity - cell viability counter screen (AID 720653; active = well fitted curve in the direction sought with a large enough effect in the repeat runs; an effect the other way counts as inactive or inconclusive; also: % is scaled to controls: 0 for no effect and ±100 for the full control effect); conditions: ARE-bla HepG2 viability, CellTiter-Glo ATP luminescence, 16 h; max response: active compounds read low
Method in brief: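 Cytotoxicity counter screen: intracellular ATP quantified by CellTiter-Glo luminescence in the same ARE-bla HepG2 plates, after 16 h compound exposure and a 2 h beta-lactamase substrate step.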

[19] = qHTS assay for cell viability of HEK293 cells (AID 743288); conditions: ATP luminescence (CellTiter-Glo), 18 h; max response: active compounds read low; also: % is scaled to controls: 0 for no effect and ±100 for the full control effect; nearly all actives have a fitted effect of over 50% in size
Method in brief: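 Luminescent ATP quantitation served as the viability read-out. Cells (parental HEK293, 2,000/well) received compounds after at least 5 h at 37 C and were exposed for 18 h before a 30 min room-temperature reagent step.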

[20] = qHTS assay for cell viability of the p53RE-bla HCT-116 cell line (AID 743292); conditions: p53RE-bla HCT-116 viability, ATP luminescence, 16 h; series mostly up to 95 µM; also: % is scaled to controls: 0 for no effect and ±100 for the full control effect; nearly all actives have a fitted effect of over 55% in size
Method in brief: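 ATP-based luminescence, 16 h compound exposure at 37 C, p53RE-bla HCT-116 cells at 4,000/well.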

CC(/C=C/C=C(C)/C=C/C(=O)O)=C\C=C\C=C(C)\C=C\C=C(C)\C=C\C(=O)O
inactive: Potency [1] > 92 µM | Potency [2] | Potency [3] | Potency [4] | Potency [5] | outcome [6] | outcome [7] | outcome [8] | Potency [9] | caspase-3 activation [10] -7.2% | outcome [11] | Potency [12] | Potency [13] | Potency [14] | Potency [15] | Potency [16] | max response [17] -2.62% | max response [18] -1.24% | max response [19] -0.748% | Potency [20]

Brc1cc(Oc2cc(Br)c(Br)c(Br)c2Br)c(Br)c(Br)c1Br
inactive: Potency [1] > 92 µM | Potency [2] | Potency [3] | Potency [4] | Potency [5] | outcome [6] | outcome [7] | outcome [8] | Potency [9] | caspase-3 activation [10] 0.395% | outcome [11] | Potency [12] | Potency [13] | Potency [14] | Potency [15] | Potency [16] | max response [17] -7.16% and 0.47% | max response [18] 3.78% and -22.3% | max response [19] -20.8% and -10.9% | Potency [20]

c1ccc2ncccc2c1
inactive: Potency [1] > 92 µM | Potency [2] | Potency [3] | Potency [4] | Potency [5] | outcome [6] | outcome [7] | outcome [8] | Potency [9] | caspase-3 activation [10] -0.104% | outcome [11] | Potency [12] | Potency [13] | Potency [14] | Potency [15] | Potency [16] | max response [17] -2.05% | max response [18] 0.928% | max response [19] -7.69% | Potency [20]

Nc1ccccc1O
inactive: Potency [1] > 92 µM | Potency [2] | Potency [3] | Potency [4] | Potency [5] | outcome [6] | outcome [7] | outcome [8] | Potency [9] | caspase-3 activation [10] 4.27% | outcome [11] | Potency [12] | Potency [13] | Potency [15] | Potency [16] | max response [17] -1.39% | max response [18] -24.7% | max response [19] -3.09% | Potency [20]

Oc1c(Cl)cc(Cl)c(Cl)c1Cl
inactive: Potency [1] > 92 µM | Potency [2] | Potency [3] | Potency [4] | Potency [5] | outcome [6] | outcome [7] | outcome [8] | Potency [9] | caspase-3 activation [10] 1.49% | outcome [11] | Potency [12] | Potency [13] | Potency [14] | Potency [15] | Potency [16] | max response [17] 4.27% | max response [18] -1.59% and 6.5% | max response [19] -22.8% and -1.71% | Potency [20]

CCCCOC(=O)COc1ccc(Cl)cc1Cl
inactive: Potency [1] > 92 µM | Potency [2] | Potency [3] | Potency [4] | Potency [5] | outcome [6] | outcome [7] | outcome [8] | Potency [9] | caspase-3 activation [10] -0.377% | outcome [11] | Potency [12] | Potency [13] | Potency [14] | Potency [15] | Potency [16] | max response [17] 7.72% and -1.16% | max response [18] -6.14% and -13.6% | max response [19] -2.46% and -7.81% | Potency [20]
